The full ranking holds about 25,000 sequences; the median of “ln(normalized median fluorescence intensity)” is about 9.7, and the highest 2% start at about 11. This excerpt belongs to a sample that is enriched for the highest values.
Test system: PfAP2-HC AP2 domain (GST-tagged)
Experiment: gcPBM binding intensity (ln(normalized median fluorescence intensity)); higher = stronger DNA binding
Outline: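 Binding intensity is the highest Masliner-normalised natural-log median intensity over replicate spots in either probe orientation. To obtain it, GST-tagged P. falciparum DNA-binding domains made in E. coli were incubated for 1 h on an Agilent 4 × 180k array of primer-extended double-stranded 36-bp intergenic genomic probes plus negative controls. Detection used Alexa488 anti-GST antibody with scanning at 488 nm.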

| Sequence | gcPBM binding intensity (ln) |
| --- | --- |
| ATATAGATCAGACACACACACATGTTTTAAAACTAT [CACACA_site6186] | 10.9 |
| AACAAAAAAACAAACACACACACACCCATATATATA [CACACA_site3652] | 10.6 |
| ACTAAAAAAATAAACACACAGATTTATATAATATAT [CACACA_site4884] | 9.83 |
| TTGTATATATTTATATGTACATATATTACTTTTGCT [XGTACX_site2449] | 9.83 |
| TTTTCTTGTAAATTACGTACGAATGTGTAGAGAAAT [XGTACX_site1339] | 9.47 |
| TATAATTTAAAATACACACACATATATATAATATAT [CACACA_site2000] | 10.1 |
| TATATATATATGTGTACACATTTGTCAGATTATATA [CACACA_site4813] | 9.79 |
| AAATTGTCAAAACACGCACACACATATACATAATAA [CACACA_site1743] | 10.9 |
| AAAGTTACATTCGACACACACATAACAACTAAATAA [CACACA_site3419] | 10.1 |
| ATGAATAATTAATGATGTACTTAAAAAAAAAAATAT [XGTACX_site6346] | 9.53 |
| AAAAATATAAATGACACACACTTAAAAACAAAGAAA [CACACA_site4540] | 10.2 |
| TTTATAAAATTATTTGCATGTAACAATTATAAATTG [TGCATGCA_site1026] | 9.42 |
| CACGCGCCCGGACACACACACACACCCATATATATA [CACACA_site5251] | 11.3 |
| AAAGTAAAAGAAAGCACACACACATGTATATATGTA [CACACA_site3857] | 10.2 |
| ACGTACTGCCCTAAAGTGCATATATAATATAAACGA [GTGCAC_site9911] | 9.52 |
| GGATATAACAGACACACACACACATATAAATATATT [CACACA_site7866] | 10.6 |
| TACACATACCCATACACACGCATAGAAACATACGAA [CACACA_site5212] | 10.2 |
| ACTAATATGTATATATATATATATATATATATATAT [CACACA_negctrl_site141] | 9.58 |
| AGGAAAAAAGAAAAAACACACATAAATATATATATA [CACACA_site3085] | 9.74 |
| TAATAAATCAAATGCACACACACAAAAAAAAAAAAA [CACACA_site161] | 10.3 |
| ATATTTGTATAAATTGCACACTTTATTTTTTTTAAG [CACACA_site1558] | 9.61 |
| TAGATACATAAAAGTGGTACATATATATATATATAT [XGTACX_site6263] | 9.85 |

| Sequence | gcPBM binding intensity (ln) |
| --- | --- |
| AAAAAGAAAAAAAACACACACAAATATAAATAAATA [CACACA_site1183] | 10.2 |
| TACTTAAAAAAAAAAAAAATAAATATTATGTATTAT [CACACA_negctrl_site138] | 9.36 |
| TTTTTAAATATAAACAAAAAAAAAAAATATATCAAT [XGTACX_negctrl_site328] | 9.43 |
| AAAAAAATAAAACACACACACAAAAAAATAAAAATA [CACACA_site465] | 10.8 |
| ATAATATATATATAAACACACAAAAAAAATTATATA [CACACA_site1534] | 9.86 |
| AAAAATAAATAAGACACACACAAAAAAAAAAAAAAA [CACACA_site1432] | 9.87 |
| AAACTTGTAAGAAACACACACACACGCATATAAATA [CACACA_site6518] | 10.7 |
| TACAAACAAACACATAGCAATATATGTTATCAAAAA [XGTACX_negctrl_site1] | 9.81 |
| TATACAGATGGACACACACACATAAATAAATATATA [CACACA_site4863] | 10.4 |
| AATAGTAAAAGATATACACACACCAAAAAATAGAAT [CACACA_site2289] | 11.6 |
| AAAAAAAAAAAAAACACACACACAAAAAAAAATATA [CACACA_site1104] | 11.3 |
| TATAAAAATAAGCACACACACAAATATAGATTTATT [CACACA_site6558] | 11.3 |
| CACACGCACGAACACACACACATATAAATATAAATA [CACACA_site6299] | 10.2 |
| CACAGACACGGACACACACACATATATAATATATAT [CACACA_site4495] | 10.8 |
| TATACATACATACATACACACACACCGATATATACA [CACACA_site8184] | 10.8 |
| ATAAAAAAGAAACAAACACACATACATACAAACAAA [CACACA_site4256] | 10.3 |
| TTTCATTTTTTTACATGTACGCAAAAGTGTGTAGTT [XGTACX_site6582] | 9.78 |
| TACAAATATGGACACACACACATATATATATATATA [CACACA_site4488] | 11.3 |
| AAAAAAAAAAAACACACACACACAAATACATACACA [CACACA_site706] | 10.7 |
| AAAATAATTTTATAGTTGCACTATATCGTATACAAT | 9.71 |
| ATGATGTGCTTTAAAAGTACTTAAGTTATATTCTTT [XGTACX_site7127] | 9.7 |
| ACATGTGAACATTCAATGCACACGATGTAATTATAC [CACACA_site14] | 9.84 |

| Sequence | gcPBM binding intensity (ln) |
| --- | --- |
| AGTATACATATATATACACACACATATATATATATA [CACACA_site7883] | 9.87 |
| CAAGCACACGGACACACACACACACGCGCACGCACA [CACACA_site6307] | 11.3 |
| AATTCACATGTGAACTAAAAGAATATTATATATATA [CACACA_negctrl_site1632] | 9.55 |
| TTATATATTTTTAGGTGTACTTTTTTTTTTTTTTTT [XGTACX_site8164] | 9.54 |
| AATAATAAATCAAACTGTACATATATTTTCAATCTA [XGTACX_site3344] | 9.61 |
| AAATTAATAAGTCACACACACATATATAATATATAT [CACACA_site799] | 10.4 |
| GGTACATACAAACACACACACAAAAAAAAAAAAATA [CACACA_site1577] | 10.3 |
| ATAAAATGAACAAACACACACACATATATATATATA [CACACA_site2402] | 10.9 |
| TTTATTTATTTATTCTTATTTTTTTTTTTTTTTACT [CACACA_negctrl_site257] | 9.49 |
| ACATCAAGCAGACACACACACACACCCACCCACCCA [CACACA_site8012] | 11.5 |
| ACAAATAAATAAATATGTACTTAATTATATAATTGA [XGTACX_site5626] | 9.5 |
| TAAATATATAAATACACACAAACATACATATATATA [CACACA_site4050] | 10.1 |
| ATTTATTATATATAGTGTACGTTCTTAATTATAATT [XGTACX_site7480] | 9.69 |
| ACATAAATATATGACACACACACATATTATATATAT [CACACA_site3065] | 11.1 |
| TCATATATTCAAAAATTTAAAGTTAATAAAACTTGA [CACACA_negctrl_site1546] | 9.06 |
| CTTATACATTATTAACGTACATGTTATATGAATAAC [XGTACX_site5752] | 9.6 |
| TTTAATAATATAATGTGTACTTAAAAATTTATATAT [XGTACX_site5821] | 9.44 |
| CTAAAATACGAACACACACACACATATAAATAAATA [CACACA_site7872] | 11.2 |
| AATACACGCAGACACACACACACACGCACATATATA [CACACA_site6447] | 10.8 |
| CATACATACAAACACACACACACACCCATATATATA [CACACA_site2918] | 11.1 |
| GTAATATGTATCCATACACACATACAGTTTATTTGC [CACACA_site6540] | 9.96 |
| ACTTGTAAGAAACACACACACACACCCATATATATA [CACACA_site796] | 11.5 |

| Sequence | gcPBM binding intensity (ln) |
| --- | --- |
| AAAAAAAACACGCGCACACACACACCCACCCACCGA [CACACA_site2206] | 11.5 |
| TGTACAAATATGTACACACACACATATTTATTTATA [CACACA_site6419] | 10.2 |
| ATATAGAAAATGCATACACACTTTATATATATATTT [CACACA_site4658] | 9.9 |
| ATTAGTATTAGATGATGTACATTTATATTGAAATAT [XGTACX_site8537] | 9.63 |
| ACATTCTATACATACACACCCACACCCAAAAAAAAA [CACACA_site863] | 10 |
| TATTTTTCTTTATTGGTACACACGAAAAAAAAATTG [CACACA_site3054] | 9.53 |
| ATTTATATGTGGAGCAGTACGCACTCTCACAATTAA [XGTACX_site7252] | 9.44 |
| AAGTATTACAACCACACACACACCTATATATTATAT [CACACA_site4158] | 10.6 |
| ATAAATATATTTCACGCACACACACCCCAAATAAAT [CACACA_site9272] | 10.4 |
| AAAATATATATAACTTGTACATATACATACGTATAT [XGTACX_site4570] | 9.77 |
| AAATATATATATATAATACACACTAAAGTAACATAA [CACACA_site2870] | 10 |
| CTATTTCATGGACACACACACACAAACAAACATATA [CACACA_site4696] | 11.1 |
| TCCTTATTTATATAATGTACTTTTTTTTTTCATTTT [XGTACX_site4275] | 9.64 |
| AAGGATATAACATACACACACACACGGATATAAATA [CACACA_site7867] | 11 |
| AAACCAAGGCACAATAATTAAATAAATAAAATCATG [GTGCAC_negctrl_site574] | 9.58 |
| TTTATTTTGTTTTCTTGTACATAAATAATTACATAT [XGTACX_site4227] | 9.86 |
| AAAAAACAGACATACACACACACACGGATATTTATA [CACACA_site7570] | 11.4 |
| GTAATGAAACATTGCACACATATAATAATATAATAT [CACACA_site1422] | 9.84 |
| TATACACCCGGACACACACACATATATATATATATA [CACACA_site5030] | 10.3 |
| TGCAAGGAAAAACACACACACACATAAATGTATATA [CACACA_site751] | 10.4 |
| AAAATTTATGGAAGGTGTACTGTTAATTATGTATAT [XGTACX_site6446] | 9.74 |
| TACATACACGGACACACACACATATATATATATATA [CACACA_site5883] | 10.7 |
